Bioassay records: PubChem, several laboratories
Shown are actives, neighbours in structure and some others; about 5.3% of the full set was active somewhere.
Measles CPE: protection of cells from measles virus | protection (pct of control), % at 4 µM | actives 1.5% (n = 140,000) | AID 841 | Measles virus-infected cells, CPE protection, absorbance; in the data active means protection mostly above about 24%, no sharp cut-off; inactive means mostly below about 26%
PostGolgi ctrl: growth of the yeast control strain, post-Golgi counter-screen; inhibition, % at 10 µM; AID 738; actives 5% (n = 98,000); efflux-deficient yeast background strain, growth absorbance A615, 16 h
MT1-MMP txn act: activates MT1-MMP transcription | activation factor at 10 µM | HT1080 MT1-MMP promoter luciferase reporter, luminescence, overnight; stronger effect = higher value | actives 0.16% (n = 86,000);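 active means activation factor of at least 2 for MT1-MMP transcription at 10 µM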
PostGolgi yeast: growth inhibition of a yeast mutant, post-Golgi transport screen | post-Golgi transport phenotypic cell assay | inhibition, % at 10 µM | actives 0.9% (n = 98,000);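 further: yeast cells grown in 1536-well plates; yeast grown about 18 h at 30C before absorbance read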
Numbers stand for hits; - = inactive; . = not tested or not shown. Unless noted, no stated cut-off is given here; in the data, active means inhibition above about 30%; inactive means the rest.

SMILES	Measles CPE	PostGolgi ctrl	MT1-MMP txn act	PostGolgi yeast
COc1ccc(-c2nc(-c3cccs3)c(-c3cccs3)[nH]2)cc1OC	-	38.0	-	-
O=C(NCc1ccco1)C1CC(c2c(Cl)cccc2Cl)=NO1 (configuration not stated)	-	-	.	-
COC(=O)c1ccc(CN2[C@H](C(=O)OC)C[C@@]3(O)[C@@H](O)[C@@H](O)[C@@H](O)C[C@@H]23)cc1	.	.	-	.
COc1ccccc1-c1cc(C(=O)NCc2ccccc2)no1	-	-	-	-
CCc1nnc(NC(=O)[C@@H](NC(=O)c2cccc(S(=O)(=O)N3CCOCC3)c2)C(C)C)s1	-	-	-	-
CC1CCN(C2CCN(S(=O)(=O)c3ccc(F)cc3)CC2)CC1	-	31	-	-
CN(C)/C=C(/C#N)C(=O)c1cccc(Oc2ccc(C(C)(C)C)cc2)c1	-	50	-	-
Cn1c(C(C#N)C(=O)c2sc3ccccc3c2Cl)nc2ccccc21 (configuration not stated)	-	79	-	-
C=CCNc1oc(Cc2cccc3ccccc23)nc1C#N	-	-	-	-
CCOC(=O)c1c(CN(C)C)n(-c2ccccc2)c2cc(Br)c(OC)cc12	-	.	.	.
Cc1nc(N)sc1-c1csc(Nc2ccccc2)n1	-	-	2.3	-
CCCCCn1c(N2CCC(Cc3ccccc3)CC2)nc2c1c(=O)[nH]c(=O)n2C	.	.	-	.
Cc1ccccc1OCC(O)Cn1nnc2ccccc21 (configuration not stated)	-	.	2	.
CCOc1ccccc1OCCCOc1ccc(C)cc1Br	33.5	-	.	-
O=C(/C=C/c1ccc(Cl)cc1)NC(=S)Nc1ccc(NC(=O)c2ccco2)cc1	-	.	.	.
O=C(CS(=O)c1ccc(C(F)(F)F)cc1[N+](=O)[O-])Oc1ccc(Cl)cc1 (configuration not stated)	-	-	-	-
CCOc1ccc(OCc2cccc(C(=O)Nc3ccc(CN4CCCCC4)cc3)c2)cc1	-	.	.	.
Cc1c(C#N)c2ccccc2n1CCOc1ccccc1F	-	67	-	-
CCOC(=O)C(NC(=O)Nc1ncccn1)(Oc1ccccc1)C(F)(F)F (configuration not stated)	-	32	-	-
c1ccc(-c2nc(-c3ccncc3)no2)cc1	-	-	-	-
O=S(=O)(c1ccc(Oc2ccc(Br)cc2F)nc1)N1CCCCC1	-	37	-	-
CCCn1c(CN2CCCCC2C)nc2c1c(=O)n(C)c(=O)n2C (configuration not stated)	-	37.4	-	-
CCOC(=O)c1cnc2c(OC)cccc2c1Nc1ccc2c(c1)OCCO2	-	.	.	.
CCNC(=O)n1nccc1C(C)Oc1ccc(Cl)cc1 (configuration not stated)	-	-	.	-
CCCC(=O)NCCCc1nc2ccccc2n1CC	-	-	-	-
SMILES	Measles CPE	PostGolgi ctrl	MT1-MMP txn act	PostGolgi yeast
CCCCc1ccc(CC2S/C(=C(\C#N)C(=O)N3CCOCC3)N(c3ccccc3)C2=O)cc1 (configuration not stated)	-	37.5	-	-
O=C(COc1ccc(S(=O)(=O)NC2CCCCC2)cc1)N1CCN(c2cccc(Cl)c2)CC1	-	41.3	-	-
Cn1cnnc1SCC(=O)Nc1ccc2nc(SCc3ccccc3F)sc2c1	-	-	-	-
CC1C/C(=C/c2cccn2C)C(=O)/C(=C/c2cccn2C)C1 (configuration not stated)	-	41	-	-
O=C1CCCN1CCC1CCN(C2CC(=O)N(Cc3ccc(N4CCCC4=O)cc3)C2=O)CC1 (configuration not stated)	-	-	-	-
CCCOC(=O)c1ccc(Oc2c(-c3ccc(OC)cc3O)n[nH]c2C)cc1	-	-	-	-
COc1ccc(NC2=C(C)C(=O)CC2)cc1	-	46	-	-
C=CCOc1c(Br)cc(/C=N/n2c(CC)n[nH]c2=S)cc1Br	-	.	.	.
O=C(CCCC(=O)N(CC(=O)NC1CCCC1)C1CCCC1)Nc1ccccn1	70	34	-	-
Cc1cccc(N=C2Sc3nc4c(C)c(C)ccc4cc3CN2CCN2CCOCC2)c1	31	97	.	46
Cc1oc(-c2ccccc2F)nc1CS(=O)(=O)CC(=O)N1CCc2ccccc21	-	-	-	-
c1ccc(C(Cc2nc(-c3ccncc3)no2)c2ccccc2)cc1	-	35	-	-
Cc1cccc(NC(=O)CSc2nnc(-c3ccccc3C)o2)c1	-	-	-	-
O=S(=O)(c1cccs1)N1CCC(Cc2ccccc2)CC1	-	35	-	-
CS(=O)(=O)N(CC(=O)N1CCN(c2cccc(Cl)c2)CC1)C1CCCCC1	-	-	-	-
Cn1c2ccccc2c2c(C(=O)N3CCN(c4ccccc4)CC3)cn(C3CCCC3)c(=O)c21	-	-	.	-
COc1ccc(/C=N/NC(=O)c2cccc(OC(F)(F)C(F)F)c2)cc1O	-	.	.	.
O=C(NCCc1nc2ccccc2[nH]1)/C(=C/c1ccco1)NC(=O)c1ccc(Br)o1	-	.	.	.
Brc1cc(Br)c2nc(-c3cccs3)ccc2c1	-	-	-	-
COc1ccc(N2CCN(C(=O)c3c(-c4ccccc4)noc3C)CC2)cc1	-	-	-	-
COC(=O)c1ccc(C(/C=C/[C@@H](C)C(=O)NCc2ccc(OC)c(O)c2)NC(=O)OCc2ccccc2)cc1 (some centres not stated)	.	.	-	.
CCOc1ccc(S(=O)(=O)NCCOC)cc1C	-	45	-	-
CCOc1ccc2nc(C)cc(Nc3cccc([N+](=O)[O-])c3)c2c1	-	.	.	.
COC(=O)[C@@]1(Cc2ccc(F)cc2)[C@H]2c3cc(C(=O)N(C)C)n(Cc4ccc(C(F)(F)F)nc4)c3C[C@H]2CN1C(=O)c1ccccc1	.	.	-	.
Cc1cc(C(=O)Nn2c(-c3ccc(Br)cc3)nc3ccccc3c2=O)ccc1[N+](=O)[O-]	-	.	.	.
SMILES	Measles CPE	PostGolgi ctrl	MT1-MMP txn act	PostGolgi yeast
CC1Cc2nc(SCC(=O)Nc3ccc(F)cc3F)n(C)c(=O)c2S1 (configuration not stated)	41	.	-	.
COc1ccccc1-c1noc(-c2ccncc2)n1	-	-	-	-
O=C(c1ccc2c(=O)n(C3CCCC3)c(=S)[nH]c2c1)N1CCc2ccccc21	-	99	-	67
Cc1ccccc1C(=O)Nc1cc(S(=O)(=O)N2CCCCC2)ccc1N1CCN(C)CC1	33	.	.	.
O=C(C1CCC1)N1CCc2cc(S(=O)(=O)N3CCc4ccccc4C3)ccc21	.	.	-	.
Cc1cccc(OCCn2c(NC(=O)c3ccco3)nc3ccccc32)c1	-	50.8	-	-
CCCCCOC(=O)C1=C(C)Nc2nnnn2C1c1ccccc1Cl (configuration not stated)	-	48	-	46
O=C(CCn1c(=O)c2ccccc2n(Cc2ccccc2)c1=O)NCc1ccc2c(c1)OCO2	-	-	-	-
CC(C)(C)NC(=O)CSc1nc2ccccc2n1-c1ccccc1	-	33	.	-
CC(C)CCCCCCNC(=S)Nc1ccc(S(=O)(=O)N2CCOCC2)cc1	-	.	.	.
COc1ccccc1-c1cc(C(=O)NCc2ccc(F)cc2)no1	-	59	-	-
O=S(=O)(c1ccccc1)n1nc(-c2ccccc2)nc1NCc1ccco1	-	36	-	-
O=C(c1cccs1)N1CCc2c([nH]c3ccccc23)C1c1ccc(Cl)cc1 (configuration not stated)	.	30	.	-
COc1ccc(NC(=S)NNC(=O)c2cccs2)cc1	16.9	.	.	.
O=C(Cn1ncc(Cl)c(Cl)c1=O)N1CCN(S(=O)(=O)c2ccc3ccccc3c2)CC1	-	.	.	.
